Test results taken from the supplement of paper PMC6555819.

Key:
Test in all cases: PBM binding z-score (relative to random genomic background probes); higher = stronger binding; sequences stand for … in GC…GCGATTGACAGCGTAGAATGAAGG
[1] = test system: RARb homodimer (NR concentration 270 nM)
Summary of the method: (§1)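 Binding buffer was PBS pH 7.4 with 2% milk, 0.02% Triton X-100, 1 mM DTT, 0.2 mg/mL BSA and 0.4 mg/ml salmon testes DNA. In it, ligand-free nuclear receptor dimers were incubated 1 h on custom Agilent 4×180K protein-binding microarrays carrying double-stranded probes. Antibodies against each partner (one per run) detected binding, and z-scores were calculated against random background probes after regression normalization of scanned fluorescence.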

[2] = test system: RARg:RXRa (NR concentration 270 nM, RXRa partner concentration 90 nM)
Summary of the method: as §1

[3] = test system: RARg homodimer (NR concentration 270 nM)
Summary of the method: as §1

[4] = test system: RXRa DBDmut IVT, anti-RXR (DBD mutation: RXRa K156A/R161A, NR concentration 90 nM)
Summary of the method: as §1

[5] = test system: RXRa homodimer (NR concentration 180 nM)
Summary of the method: as §1

[6] = test system: THRa:RXRa (NR concentration 90 nM, RXRa partner concentration 90 nM)
Summary of the method: as §1

[7] = test system: THRa homodimer (NR concentration 90 nM)
Summary of the method: as §1

[8] = test system: VDR homodimer (NR concentration 270 nM)
Summary of the method: as §1

Row | Sequence | PBM binding z-score [1] | PBM binding z-score [2] | PBM binding z-score [3] | PBM binding z-score [4] | PBM binding z-score [5] | PBM binding z-score [6] | PBM binding z-score [7] | PBM binding z-score [8]
1 | AGAATGAGGGTACCAAAGATCAGGGAAACGCTTG | 0.0111 | 0.44 | 0.506 | 0.104 | 0.821 | 0.502 | -0.667 | -0.0915
2 | CCTACTGGGCCTTCAGGTCATTGATATCAACGTT | 2.18 | 1.13 | 1.39 | -0.0421 | 0.791 | 3.15 | 3.23 | 1.64
3 | ATCTCTAGGTAAAAGTTCAGTTAATCCCGAGGAT | 2.52 | 2.1 | 2.04 | 0.885 | 1.63 | 1.61 | 0.805 | 2.12
4 | TGTCAAAGTTCAATGGTAACGTAAGTATCCACAC | 3.32 | 4.79 | 5.39 | 3.67 | 3.74 | 1.39 | -0.627 | 3.52
5 | CCTAGTGGGCCACGAAAGGTCATTGATTCAGTGA | 4.68 | 4.71 | 4.64 | 0.0516 | 5.09 | 3.82 | 0.453 | 1.99
6 | GTACCAAGGTGAATGGGTCGTTGATGAGTAGGCG | 1.33 | 1.28 | 0.93 | -0.402 | 1.08 | 1.74 | 0.777 | 0.187
7 | CCTTACGGGTCAAGGTTATAGAACGGGTGGTACG | 3.67 | 4.92 | 4.97 | 0.482 | 5.58 | 3.02 | 0.782 | 1.14
8 | CCGACTAGGTTATGGGGCATTCAGGCAACGGTGA | 1.03 | 0.358 | 0.34 | -0.142 | 0.666 | 0.586 | 0.24 | 0.126
9 | CTACCAACGTGAACAAGGTCGTTGATTACTATTC | 1.42 | 0.533 | 0.432 | 1.53 | 0.896 | 1.82 | 1.41 | 1.88
10 | TCGAGTAGGTTAGTCGGGGCATTCAGCCAACATA | 0.309 | -0.257 | -0.115 | 0.217 | -0.227 | 0.885 | -0.0985 | 0.0153
11 | GCTAGCAGGCCATTTGGGTCACTTAATGACGGGC | 1.82 | 0.913 | 1.22 | -0.0616 | 0.684 | 1.79 | 0.181 | 0.405
12 | TAGAGTAGGTTACCAATGGGGCATTCAGCTTTCT | 1.09 | 1.76 | 1.12 | 0.201 | 0.73 | 0.389 | -0.222 | -0.0971
13 | GCTATTATTTGAAAGGGCAACCGAATGATTCTCG | 2.11 | 1.12 | 1.27 | 0.947 | 1.03 | 0.568 | 0.3 | 0.995
14 | TCTAGTAGGTTAGTCGGGGCATTCAGCCAACATA | 1.04 | 0.36 | 0.358 | 1.33 | 0.381 | 1.4 | 0.765 | 1.14
15 | CCTACTGGGCCACGAAAGGTCATTAATTCAGTGA | 4.39 | 4.33 | 3.75 | 0.737 | 4.52 | 3.67 | 1.04 | 2.25
16 | CGTCAAAGTTCAACTACGGTAACGTAAAGCACGC | 4.21 | 5.89 | 6.48 | 4.64 | 5.18 | 4.23 | -0.22 | 3.69
17 | CCTTACGGGTCACTGACAGGTTATATCATTTGGA | 3.45 | 5.75 | 4.58 | 1.64 | 5.22 | 2.96 | 0.162 | 1.32
18 | TCTACTTGGTCAAAGGTCACACACTCGAAATGCG | 5.11 | 7.2 | 6.3 | 2.19 | 8.15 | 4.24 | 2.7 | 2.68
19 | TCTTGTAGATCATAGGTTAAGAAAGCCGAAGCCT | 0.203 | 0.785 | 0.187 | 0.657 | 1.34 | 0.458 | -0.386 | -0.05
20 | TCTATTAGTTGATTAGGGAAACCGAAACAGCGGA | 0.0312 | 0.311 | 0.329 | 1.18 | 0.472 | 0.12 | 0.159 | 0.507
21 | CCGAGTAGGCTATGGGGCATTCAGGCAACGGTGA | -0.154 | -0.57 | -0.466 | -0.62 | -0.38 | -0.343 | -0.619 | -0.709
22 | GCTCGGAGGACAAGATCAGAGCTTTGTCCGTAGA | -0.303 | -0.459 | 0.204 | -0.708 | -0.639 | 0.191 | -0.651 | -0.587
23 | CGTACTAGGTCATTGACAGGACAGTGAATAGTAA | 2.49 | 4.45 | 4.13 | 2.38 | 2.6 | 2.9 | 0.971 | 1.45
24 | CCTAGTTTGTCAGGAGGTCACACACCGGATATGA | 4.01 | 4.61 | 3.87 | 1.93 | 4.52 | 3.62 | 2.87 | 3.26
25 | ATATCTAGGTAAAGATAGTTCAGTGAATGCAAAT | 0.985 | 0.606 | 0.877 | 0.0845 | 0.518 | 0.642 | -0.33 | 0.327
26 | TAGGCTAGGTCAGATCGGGCCAGTATACGCTATA | 2.06 | 2.87 | 3.61 | -0.36 | 1.45 | 4.13 | -0.412 | -0.515
27 | TCATATAGGTAAACGGGTGAAAGTCCGTAAGTTA | 0.485 | 0.423 | 0.128 | 1.05 | 1.03 | 0.421 | -0.157 | 0.053
28 | TCTTGTAGTTCAATAGAGGTTAAGAAAGTGCGCT | 2.27 | 2 | 2 | 2.27 | 2.15 | 3.61 | 0.104 | 1.59
29 | TCATATAGGTAAAGGTCAAAGTCGAACGATATGA | 4.51 | 6.35 | 5.87 | 1.9 | 7.64 | 3.68 | 0.708 | 2.32
